This note sets out measurements from the supplement of paper PMC9135407.

“And” between values parts separate entries of the source, which are not always exact repeats. Identical values can stand only once. Counter-ions that a name gives are not always drawn. Out of some 5,800 compounds screened, about 620 (11%) showed activity. What follows is part of a selection rich in actives, with near analogues and random picks from the rest. Unmarked numbers belong to inactive results.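 The calls were made as follows: active = score above a cut-off or among the top three wells of a plate; in these data no inactive exceeds 0.85.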

The test system of the assay is primary human hepatic stellate cells (donor 1). The experiment in a line: scaled lipid accumulation score (0 = DMSO-like, 1 = nortriptyline-like); higher = stronger HSC inactivation (lipid re-accumulation), active = hit call of the paper. As to conditions: 48 h.
The mark [1] stands for this setting: library stock concentration: 10 mM.
Setting [2] is: library stock concentration: 1 mM.
Where [3] appears, read: library stock concentration: 3.33 mM.
Setting [4] is: library stock concentration: 400 uM.
The mark [5] stands for this setting: library stock concentration: 2 mM.

With `CCc1cc(Cl)c(OC)c(C(=O)NC[C@@H]2CCCN2CC)c1O.Cl` [Eticlopride hydrochloride], the “scaled lipid accumulation score” value under setting [1] was 0.978 (active). In the case of `CCc1cc(Cl)c(OC)c(C(=O)NC[C@@H]2CCCN2CC)c1O`, under setting [1], the “scaled lipid accumulation score” value was 0.351.

For `CCN1CCC[C@H]1CNC(=O)c1c(O)c(Cl)cc(Cl)c1OC` [Raclopride], the “scaled lipid accumulation score” value under setting [1] was ≤ 0 and ≤ -0.006. As for `CCN1CCC[C@H]1CNC(=O)c1c(O)c(Cl)cc(Cl)c1OC` [S(+)-Raclopride L-tartrate], under setting [1], the “scaled lipid accumulation score” value was at most 0. Consider `CCCCC[C@H](O)/C=C/[C@@H]1[C@@H](C/C=C\CCCC(=O)O)[C@@H](O)C[C@@H]1O` [11.beta.-Prostaglandin F2.alpha.], for which the “scaled lipid accumulation score” value under setting [2] is at most 0.

Regarding `CCCCC[C@H](O)/C=C/[C@@H]1[C@@H](C/C=C\CCCC(=O)O)[C@@H](O)C[C@@H]1O` [9a,11b-Prostaglandin F2], under setting [2], the “scaled lipid accumulation score” value was at most -0.021. On to `CCCCCCCCCCCCCCCCCCCCCCCCCCCCCCO` [n-Triacontanol], for which, under setting [2], the “scaled lipid accumulation score” value was 0.026. Turning to `O=C(O)Cc1ccccc1Nc1c(Cl)cccc1Cl` [Diclofenac sodium], the “scaled lipid accumulation score” value was 0.036. Also, the “scaled lipid accumulation score” value (library stock concentration: 6.3 mM) was 0.003. For the same molecule, under setting [1], the “scaled lipid accumulation score” value is ≤ -0.07 and ≤ 0. On to `O=C(O)Cc1ccccc1Nc1c(Cl)cccc1Cl` [Diclofenac Diethylamine], for which the “scaled lipid accumulation score” value is at most 0 under setting [3] and at most 0 under setting [1]. Consider `O=C(O)Cc1ccccc1Nc1c(Cl)cccc1Cl` [Diclofenac Sodium], for which the “scaled lipid accumulation score” value under setting [3] was at most 0 and the “scaled lipid accumulation score” value under setting [1] is 0.007.

For `O=C(O)Cc1ccccc1Nc1c(Cl)cccc1Cl`, the “scaled lipid accumulation score” value under setting [1] is at most 0. The same measure, in the same setting: then `Cl.Cl.Clc1ccccc1CNC[C@H]1CC[C@H](CNCc2ccccc2Cl)CC1`, with 1.48 (active); and `COc1ccccc1CNCCCCCCNCCCCCCCCNCCCCCCNCc1ccccc1OC` [Methoctramine tetrahydrochloride], with 0.621. For the molecule `O=C(O)Cc1ccccc1Nc1c(Cl)cccc1Cl` [Diclofenac Potassium], the “scaled lipid accumulation score” value was at most 0 under setting [3] and at most 0 under setting [1]. In the case of `O=C(O)Cc1ccccc1Nc1c(Cl)cccc1Cl` [Diclofenac (sodium salt)], the “scaled lipid accumulation score” value under setting [2] is at most 0. Take `Cc1ncc(CSSCc2cnc(C)c(O)c2CO)c(CO)c1O`: the “scaled lipid accumulation score” value under setting [1] is at most 0. The same measure, in the same setting: in the case of `O=C1c2c(O)cc(CO)cc2C(OC2OC(CO)C(O)C(O)C2O)c2cccc(OC3OC(CO)C(O)C(O)C3O)c21` (configuration not stated) [CASANTHRANOL [cascaroside A shown]] it was at most 0. For the molecule `CCCCCCCCCCCSCC(=O)O` [3-Thiatetradecanoic Acid], under setting [2], the “scaled lipid accumulation score” value is 0.006.

`Cn1cc(-c2[nH]c3cc(NC(=O)[C@H](N)C4CCCCC4)cc4c3c2C=NNC4=O)cn1`: the “scaled lipid accumulation score” value was at most 0 under setting [3] and 0.077 under setting [1]. Turning to `CN1c2cc3c(cc2N=C(c2ccc(C(=O)O)cc2)c2ccccc21)C(C)(C)CCC3(C)C`, under setting [1], the “scaled lipid accumulation score” value was 0.08. With `CNCCCC12CCC(c3ccccc31)c1ccccc12` [Maprotilline HCl], the “scaled lipid accumulation score” value under setting [1] was 1.35 (active). As to `CNCCCC12CCC(c3ccccc31)c1ccccc12` [Maprotiline HCl], the “scaled lipid accumulation score” value under setting [3] was 0.678. Consider `CNCCC[C@]12CC[C@H](c3ccccc31)c1ccccc12` [Maprotiline HCl], for which the “scaled lipid accumulation score” value (library stock concentration: 7.2 mM) is 1.22 (active). With `C=CCN1CCc2c(cc(O)c(O)c2Cl)C(c2ccccc2)C1` (configuration not stated), the “scaled lipid accumulation score” value under setting [1] was 0.02. Same read-out and setting: then `NCCNC(=O)c1ccc(Cl)cn1` [Lazabemide hydrochloride], with at most -0.001; and `CCCCNC(=O)[C@@H]1Cc2ccccc2N1C(=O)[C@@H](N)CC` [Butabindide oxalate], with 0.016. With `CCCCCCCCCCCC=CC(C)(C)C=CCCCC(=O)O` [7,7-Dimethyleicosadienoic acid], under setting [2], the “scaled lipid accumulation score” value is at most -0.02. `Clc1ccc2c(c1)N=C(N1CCNCC1)c1ccccc1N2` [N-Desmethylclozapine] [listing 1 of 2 here]: the “scaled lipid accumulation score” value under setting [1] is 0.668. Take `CN1CCN(C2=Nc3cc(Cl)ccc3Nc3ccccc32)CC1` [Clozapine] [listing 1 of 4 here]: the “scaled lipid accumulation score” value is 1 (active). With `CN1CCN(C2=Nc3cc(Cl)ccc3Nc3ccccc32)CC1` [Clozapine] [listing 2 of 4 here], under setting [1], the “scaled lipid accumulation score” value is 0.977 (active). The same measure, in the same setting: then `Clc1ccc2c(c1)N=C(N1CCNCC1)c1ccccc1N2` [N-Desmethylclozapine] [listing 2 of 2 here], with 0.941 (active); and `CN1CCN(C2=Nc3cc(F)ccc3Cc3ccccc32)CC1` [Fluperlapine], with 0.448; and `CN1CCN(C2=Nc3cc(Cl)ccc3Nc3ccccc32)CC1`, with 0.854 (active). In the case of `CC(NC(=O)C(O)c1cc(F)cc(F)c1)C(=O)NC1C(=O)N(C)c2ccccc2-c2ccccc21` (configuration not stated), the “scaled lipid accumulation score” value is 0.011 under setting [3] and 0.133 under setting [1]. The like results for `O=C(Nc1cccc2cccnc12)c1ccc(N2C(=O)C3C4C=CC(C4)C3C2=O)cc1` (stereo not drawn) [IWR-1-endo] were, in that order, at most 0 and at most -0.001. With `CCCCC/C=C\C/C=C\C/C=C\C/C=C\CCCC(=O)OCc1ccsc1`, under setting [2], the “scaled lipid accumulation score” value was at most 0.

`C[C@]12CC[C@@H]3c4cc(O)c(O)cc4CC[C@H]3[C@@H]1CC[C@@H]2O` [2-Hydroxyestradiol]: the “scaled lipid accumulation score” value under setting [2] is at most 0.

Consider `Nc1nccc(-c2ccc3noc(-c4ccc(Cl)cc4)c3c2)n1` [PIM 1 Inhibitor 2], for which the “scaled lipid accumulation score” value under setting [1] was at most 0. For `CCNc1nc2c(ncn2[C@H]2C[C@H](O)[C@@H](CO)O2)c(=O)[nH]1` [N2-Ethyl-2'-deoxyguanosine], under setting [1], the “scaled lipid accumulation score” value was at most 0.

Turning to `N.N.N.N.N.N.N.N.N.N.N.N.N.N.O.O.[Cl-].[Cl-].[Cl-].[Cl-].[Cl-].[Cl-].[Ru+4].[Ru+5].[Ru+5]` [Ruthenium red], the “scaled lipid accumulation score” value under setting [1] is at most 0. On to `CC(C)=CCC/C(C)=C/CC/C(C)=C/CC/C(C)=C/CC/C(C)=C/CC/C(C)=C/CC1=C(C)C(=O)c2ccccc2C1=O` [Vitamin K2], for which the “scaled lipid accumulation score” value is 0.008.

`CN1CCN(C2=Nc3cc(Cl)ccc3Nc3ccccc32)CC1` [Clozapine] [listing 3 of 4 here]: the “scaled lipid accumulation score” value under setting [1] is 0.967 (active).

With `Cc1cc2c(s1)Nc1ccccc1N=C2N1CCN(C)CC1` [Olanzapine], the “scaled lipid accumulation score” value under setting [3] is 0.171; the “scaled lipid accumulation score” value (library stock concentration: 6.4 mM) was 0.341 and ≤ 0; the “scaled lipid accumulation score” value under setting [1] was 0.232. For the molecule `Cc1cc2c(s1)Nc1ccccc1N=C2N1CCN(C)CC1`, for the setting “library stock concentration: 9.9 mM”, the “scaled lipid accumulation score” value is 0.228. For `CN1CCN(C2=Nc3cc(Cl)ccc3Nc3ccccc32)CC1` [Clozapine] [listing 4 of 4 here], the “scaled lipid accumulation score” value under setting [3] was 0.105; the “scaled lipid accumulation score” value (library stock concentration: 6.1 mM) is 0.429 and 0.648; the “scaled lipid accumulation score” value under setting [1] is 0.755 and 0.578; the “scaled lipid accumulation score” value (library stock concentration: 15.3 mM) is 0.769.

With `O=C(O)CCC/C=C\C[C@@H]1[C@@H](CC[C@@H](O)CCc2cccc(C(F)(F)F)c2)[C@H](O)C[C@@H]1O`, under setting [2], the “scaled lipid accumulation score” value is at most 0. For `CCCCOc1cc(C(=O)NCCN(CC)CC)c2ccccc2n1` [Dibucaine hydrochloride], the “scaled lipid accumulation score” value (library stock concentration: 5.3 mM) is 0.662 and the “scaled lipid accumulation score” value under setting [1] is at most 0. Take `CCCCOc1cc(C(=O)NCCN(CC)CC)c2ccccc2n1.Cl` [Dibucaine HCl]: under setting [1], the “scaled lipid accumulation score” value was 0.977 (active). As for `CCN(CC)CCNC(=O)c1cc(S(C)(=O)=O)ccc1OC` [Tiapride hydrochloride], the “scaled lipid accumulation score” value was 0.066. In addition, under setting [1], the “scaled lipid accumulation score” value was ≤ 0 and ≤ -0.027. In the case of `CCCCOc1cc(C(=O)NCCN(CC)CC)c2ccccc2n1` [Dibucaine], the “scaled lipid accumulation score” value is 0.284. In the case of `CCCCOc1cc(C(=O)NCCN(CC)CC)c2ccccc2n1` [Dibucaine HCl], under setting [3], the “scaled lipid accumulation score” value was 0.253. Take `CS(=O)(=O)NC(=O)CCC/C=C\C[C@H]1C(=O)C[C@@H](O)[C@@H]1/C=C/[C@@H](O)COc1ccccc1` [Sulprostone]: under setting [2], the “scaled lipid accumulation score” value is at most 0. As to `O=C1NC(=O)C(c2cnc3ccccn23)=C1c1cn2c3c(cc(F)cc13)CN(C(=O)N1CCCCC1)CC2` [listing 1 of 2 here], the “scaled lipid accumulation score” value (library stock concentration: 80 uM) was 0.956 (active) and the “scaled lipid accumulation score” value under setting [1] was 0.857 (active). With `O=C1NC(=O)C(c2cnc3ccccn23)=C1c1cn2c3c(cc(F)cc13)CN(C(=O)N1CCCCC1)CC2` [listing 2 of 2 here], the “scaled lipid accumulation score” value by setting is: under setting [4], 0.836; under setting [5], 0.699. For `CC(=O)N[C@H]1[C@H]([C@H](O)[C@H](O)CO)OC(C(=O)O)=C[C@@H]1NC(=N)N` [Zanamivir], the “scaled lipid accumulation score” value by setting is: under setting [3], at most 0; under setting [1], at most 0.

On to `COc1ccc(C(=O)/C(Br)=C\C(=O)O)cc1` [Bromebric acid], for which, where the note is “library stock concentration: 7 mM”, the “scaled lipid accumulation score” value was at most -0.006. Regarding `NC(N)=NC(=O)c1nc(Cl)c(N)nc1N`, the “scaled lipid accumulation score” value under setting [1] was at most 0. On to `c(c1N)(C(=O)\N=C(\N)/N)nc(c(N2CCCCCC2)n1)Cl` [5-(N,N-hexamethylene)amiloride], for which the “scaled lipid accumulation score” value under setting [1] was 1.13 (active). As for `CN(C)c1nc(N)c(C(=O)NC(=N)N)nc1Cl` [5-(N,N-Dimethyl)amiloride hydrochloride], the “scaled lipid accumulation score” value under setting [1] was at most 0. `n(c1N)c(N(CC)C(C)C)c(nc1C(=O)\N=C(\N)/N)Cl` [5-(N-Ethyl-N-isopropyl)amiloride]: the “scaled lipid accumulation score” value under setting [1] was 1.07 (active).

For the molecule `O=C(O)CCCC=CCC1C(=O)CC(O)C1C=CC(O)CCc1ccccc1` (configuration not stated) [17-Phenyl-trinor-prostaglandin E2], the “scaled lipid accumulation score” value under setting [2] is at most -0.021.

For the molecule `O=C(O)CCCC=CCC1C(=O)CC(O)C1C=CC(O)CCc1ccccc1` (configuration not stated) [17-phenyl trinor Prostaglandin E2], the “scaled lipid accumulation score” value under setting [2] was at most 0. As to `O=C(O)c1cc(N(Cc2ccccc2O)Cc2cc(O)ccc2O)ccc1O` [Lavendustin A], where the note is “library stock concentration: 13.1 mM”, the “scaled lipid accumulation score” value is at most -0.007. As to `O=C(O)C(Cc1ccccc1[N+](=O)[O-])=NNc1nc(-c2ccc(Cl)c(Cl)c2)cs1`, the “scaled lipid accumulation score” value is, setting by setting: under setting [3], 0.038; under setting [1], at most 0. Consider `Nc1ccc(S(=O)(=O)O)cc1.Nc1ccc(S(=O)(=O)O)cc1.[Zn]` [Sulfanilate zinc], for which, where the note is “library stock concentration: 4.9 mM”, the “scaled lipid accumulation score” value is at most 0.

Consider `O=C1NC(=O)C(=Cc2ccc(-c3ccc(F)cc3)o2)S1` (stereo in doubt), for which the “scaled lipid accumulation score” value under setting [3] was 0.028 and the “scaled lipid accumulation score” value under setting [1] is at most 0. Regarding `O=C1NC(=O)/C(=C/c2ccc(-c3ccc(F)cc3O)o2)S1` [listing 1 of 2 here], under setting [1], the “scaled lipid accumulation score” value was 1.66 (active).

For `O=C1NC(=O)/C(=C/c2ccc(-c3ccc(F)cc3O)o2)S1` [listing 2 of 2 here], the “scaled lipid accumulation score” value is 0.064 under setting [4]; 0.034 under setting [2]; 0.304 under setting [5]; 0.132 under setting [3]; 0.526 and 0.759 under setting [1].
